Source: PubChem BioAssay
The list is not random: actives were taken first. Their share in the collection is about 5.4%.
Sm TGR block – blocks Schistosoma mansoni thioredoxin glutathione reductase; Q962Y6; purified TGR, DTNB reduction, TNB absorbance 405 nm; Potency, µM (doses to about 114 µM), inactives show top-dose activity change, negative = inhibition, hits mostly inhibitors; actives 3% (n = 360,000); AID 485364; active = well fitted inhibition curve with a large enough effect; inconclusive = small, poorly fitted or top-dose-only effect; inactive = no such curve, though single readings can be large or run the other way; note: nearly all actives have a fitted effect of over 60% in size
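Kinetic colorimetric format: TGR-catalysed, NADPH-driven DTNB reduction monitored via TNB absorbance. Enzyme dispensed at 20 nM; compound exposure 15 min at room temperature before reaction start.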
VACV mCherry inh – vaccinia inhibition (mCherry reporter); Vaccinia virus mCherry reporter infection, fluorescence; Potency, µM (highest dose often 36.5 µM), for the others: at the highest dose activity change, negative = inhibition, most hits filed as inhibitors; actives 0.63% (n = 310,000); AID 720579; calls by dose curve; tested in A549 cells; note: nearly all actives have a fitted effect of over 35% in size
Lassa entry inh – blocks Lassa virus binding to or entry into cells. Lassa virus pseudotype entry inhibition, cell reporter. Potency, µM (doses to about 37.9 µM), inactives show top-dose activity change, negative = inhibition, most hits filed as inhibitors. actives 1.2% (n = 300,000); calls by dose curve; tested in HEK293 cells; note: nearly all actives have a fitted effect of over 50% in size
Vaccinia Venus – inhibitors of vaccinia virus (Venus reporter) | Vaccinia virus Venus reporter expression, fluorescence | actives 0.46% (n = 330,000) | AID 720580 | Potency, µM (doses to about 36.5 µM), without a hit: at the highest dose activity change, negative = inhibition, usual class: inhibitors; calls by dose curve; tested in A549 cells; note: nearly all actives have a fitted effect of over 30% in size
FMDV inh – blocks foot and mouth disease virus; actives 1.2% (n = 410,000); Potency, µM (series often up to 57.9 µM), for inactives: at the highest dose activity change, negative = inhibition, actives largely listed as inhibitors; FMDV antiviral cell-based qHTS; AID 1159524; calls by dose curve; tested in HEK293T cells; note: read-out not given here; nearly all actives have a fitted effect of over 45% in size
Marburg entry inh – Marburg virus entry inhibition; Marburg virus pseudotyped entry inhibition, cell reporter; Potency, µM (titrated, usually from 37.8 µM), for inactives: top-dose activity change, negative = inhibition, most hits filed as inhibitors; actives 1.8% (n = 300,000); AID 540276; calls by dose curve; tested in HEK293 cells
The depositor's hits bear a star; [ ] = remark or other dose. % is set by controls: 0 for no effect and ±100 for the full control effect; potency is the fitted concentration of half-maximal effect.

COc1ccccc1NC(=O)CN(Cc1ccco1)C(=O)c1cc2ccccc2o1 was read as Sm TGR block 22µM*.
`CCOC(=O)c1c(C)oc2c1c(C=NCCC(=O)O)c(O)c1ccccc12` gave Sm TGR block -10%, VACV mCherry inh inconclusive, Lassa entry inh inconclusive, Vaccinia Venus -11%, FMDV inh -19% and Marburg entry inh -3%[46.1 µM].
`CCOC(=O)Nc1ccc(NCc2ccc(F)cc2)nc1N` gave Sm TGR block 3.2µM*, VACV mCherry inh 19%, Lassa entry inh inconclusive, Vaccinia Venus 2%, FMDV inh 0% and Marburg entry inh inconclusive.
Screening Cc1c(C(=O)N2CCCCC2)oc2ccc(S(=O)(=O)N3CC(C)CC(C)C3)cc12 (configuration not stated) returned Sm TGR block -10%, Lassa entry inh inconclusive, Vaccinia Venus inconclusive, FMDV inh inconclusive and Marburg entry inh 11µM*.
For CCOC(=O)/C(=C\c1cccc(O)c1)c1nc2sc(C)c(C)c2c(=O)[nH]1 the results were Sm TGR block -35%, VACV mCherry inh inconclusive, Lassa entry inh inconclusive, Vaccinia Venus inconclusive, FMDV inh 11µM* and Marburg entry inh inconclusive.
Screening CCn1c(CN2CCCCC2)nc2cc(NC(=O)c3cccc([N+](=O)[O-])c3)ccc21 returned Sm TGR block 6%, VACV mCherry inh -23%, Lassa entry inh 11%[46.1 µM], Vaccinia Venus -25%, FMDV inh -18% and Marburg entry inh 0%[46.1 µM].
CN1/C(=C\C(=O)CN2C(=O)NC3(CCCCCC3)C2=O)C(C)(C)c2ccccc21 was read as Sm TGR block inconclusive, VACV mCherry inh -16%, Lassa entry inh inconclusive, Vaccinia Venus -2%, FMDV inh 20µM* and Marburg entry inh inconclusive.
Screening CCOc1ccc(N2C(=O)CC(N(CCc3ccc(S(N)(=O)=O)cc3)C(C)=O)C2=O)cc1 (configuration not stated) returned Sm TGR block 19%, VACV mCherry inh -27%, Lassa entry inh 1%, Vaccinia Venus -2%, FMDV inh -2% and Marburg entry inh 7%.
COc1ccc(Nc2oc(COc3ccc(OC)cc3)nc2C#N)cc1 was read as Sm TGR block 0%, Lassa entry inh inconclusive, FMDV inh 0% and Marburg entry inh 6.5µM*.
Screening Fc1ccc(CSc2ccc(-c3ccco3)nn2)cc1 returned Sm TGR block 45µM*, VACV mCherry inh inactive, Lassa entry inh -13%, Vaccinia Venus -17%, FMDV inh 40% and Marburg entry inh -1%.
`Cc1cccc(NC(=O)CSc2nc(C)c(CC(=O)c3ccc(Br)cc3)c(C)c2C#N)c1C` gave Sm TGR block -1%, Lassa entry inh 1%, Vaccinia Venus -5%, FMDV inh 0% and Marburg entry inh inconclusive.
`Cc1ccc(C(C(=O)NCc2ccccc2)N(Cc2cccs2)C(=O)c2ccc3c(c2)OCCO3)cc1` (configuration not stated) gave Sm TGR block -13%, Lassa entry inh 6.5µM*, FMDV inh -13% and Marburg entry inh 6.5µM*.
C=CCc1ccc(OCC(O)CN2CCN(c3ccccc3OC)CC2)c(OC)c1 (configuration not stated) was read as Sm TGR block 0% and FMDV inh inconclusive.
CCOc1ccc(C2=CC(c3cc(Br)ccc3F)n3ncnc3N2)cc1Cl (configuration not stated) was read as Sm TGR block -8%, VACV mCherry inh -11%, Lassa entry inh inconclusive, Vaccinia Venus -11% and FMDV inh -8%.
Cc1ccccc1OCCNc1cc(N2CCN(CCO)CC2)ccc1[N+](=O)[O-] was read as Sm TGR block -4%, VACV mCherry inh inconclusive, Lassa entry inh -26%, Vaccinia Venus inconclusive, FMDV inh 0% and Marburg entry inh inconclusive.
For O=C(O)C1C2C=CC(O2)C1C(=O)Nc1cccc(C(F)(F)F)c1 (configuration not stated) the results were Sm TGR block 100µM* and FMDV inh 0%.
Screening Cc1ccc(S(=O)(=O)c2c(Nc3cc(F)ccc3F)sc(C(=O)c3ccc(F)cc3)c2N)cc1 returned Sm TGR block -7%, VACV mCherry inh inconclusive, Lassa entry inh inconclusive, Vaccinia Venus inconclusive, FMDV inh inconclusive and Marburg entry inh inconclusive.
Screening CCOC(=O)C(=Cc1ccc(F)cc1)C(=O)OCC returned Sm TGR block 16µM*.
O=c1[nH]cnc2c1c(-c1ccccc1)cn2-c1ccccc1 was read as Sm TGR block -25% and FMDV inh -12%.
C=CCOc1ccc(/C=C2\SC(=Nc3cccnc3)NC2=O)cc1 was read as Sm TGR block -1%, VACV mCherry inh inactive, Lassa entry inh 3.5µM*, Vaccinia Venus 35%, FMDV inh 22% and Marburg entry inh inconclusive.
Screening Nc1c(N(Cc2ccco2)C(=O)COc2ccccc2Cl)c(=O)[nH]c(=O)n1Cc1ccccc1 returned Sm TGR block 50µM* and FMDV inh -2%.
For C=CCN1C(=O)C2(CC(C)=C[C@@H](C)O2)c2c(Br)cccc21 (some centres not stated) the results were Marburg entry inh 26%[14.2 µM].
Cc1sc2nc(C(C)C)nc(SCC(=O)NCc3ccco3)c2c1C was read as Sm TGR block 45µM*, VACV mCherry inh -17%, Lassa entry inh -1%, Vaccinia Venus -20% and Marburg entry inh -22%.
For O=c1c2ccccc2nc2n1CC/C2=C/N1CCN(c2cccc(C(F)(F)F)c2)CC1 the results were Sm TGR block 32µM*, VACV mCherry inh -1%, Lassa entry inh -4%, Vaccinia Venus 3% and Marburg entry inh inconclusive.
For Cc1ccc(S(=O)(=O)c2nc(-c3cccs3)oc2SCC(=O)Nc2cc(C)cc(C)c2)cc1 the results were Sm TGR block -11%, VACV mCherry inh -11%[7.34 µM], Lassa entry inh -24%[46.1 µM], Vaccinia Venus -5%[7.34 µM], FMDV inh -13% and Marburg entry inh inconclusive.
For Cc1cc(NS(=O)(=O)c2ccccc2)cc(Cl)c1O the results were Sm TGR block inconclusive, VACV mCherry inh -26%, Lassa entry inh 19%, Vaccinia Venus -11%, FMDV inh 19% and Marburg entry inh -8%.
For CC(=O)c1cccc(-n2nnnc2SCC(=O)Nc2ccccc2N2CCCCC2)c1 the results were Sm TGR block 2%, VACV mCherry inh -24%, Lassa entry inh inconclusive, Vaccinia Venus -37%, FMDV inh inconclusive and Marburg entry inh 11µM*.
For Cc1cccc(/C=N/n2c(C3CCCCC3)n[nH]c2=S)c1 the results were Sm TGR block -11% and FMDV inh -10%.
`COCCn1c(C)cc(O)c(C(c2ccccc2)N2CCN(C)CC2)c1=O` (configuration not stated) gave Sm TGR block 6.3µM*, VACV mCherry inh -14%, Lassa entry inh -3%[46.1 µM], Vaccinia Venus 0% and FMDV inh 1%.
Screening CCc1ccc(NC(=O)c2ccc(F)c(S(=O)(=O)NCC3COc4ccccc4O3)c2)cc1 (configuration not stated) returned Sm TGR block 1%, VACV mCherry inh -22%, Lassa entry inh 16µM*, Vaccinia Venus inconclusive, FMDV inh -27% and Marburg entry inh 12µM*.
